Counter-ions that a name gives are not always drawn.
How the values were obtained:
[1] = tested on: S. cerevisiae SK1 pCDA2-eGFP (USY613), sporulating; test: CDA2-GFP sporulation assay sensitivity score (z-score vs DMSO controls); higher = stronger inhibition of sporulation, active = hit call of the paper;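 note: active if sensitivity score above 5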
[2] = tested on: S. cerevisiae AD1-9 (efflux-pump deficient), vegetative growth in YPD; test: growth sensitivity score (doubling time z-score vs DMSO controls); higher = slower growth, strongly negative scores also mark growth inhibition (complete suppression), active = hit call of the paper
Method in brief: (§1)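 Optical density of Saccharomyces cerevisiae cultures in microtiter plates was followed every 15 min for 24 hours after seeding at an OD600 of 0.065. Eight solvent-only wells were run per experiment. Growth sensitivity scores were found by subtracting the solvent-only mean from the compound mean and dividing by the solvent-only standard deviation.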

[3] = tested on: S. cerevisiae BY4741 (wild-type), vegetative growth in YPD; test: as above
Method in brief: as §1

[4] = stock concentration (mM, diluted 1:100): 10
[5] = stock concentration (mM, diluted 1:100): 10.1
[6] = stock concentration (mM, diluted 1:100): 8.2
[7] = stock concentration (mM, diluted 1:100): 9.7
[8] = stock concentration (mM, diluted 1:100): 8.6

Structure (SMILES): c1ccc2c(c1)Nc1ccccc1S2 [Phenothiazine]
- CDA2-GFP sporulation assay sensitivity score [1, 4]: 3.38 (inactive)
- growth sensitivity score [2, 4]: 11.7 (active)
- growth sensitivity score [3, 4]: 5.99 (active)

Structure (SMILES): COc1cccc(C2(O)CCCCC2CN(C)C)c1 (centres undefined) [Tramadol]
- CDA2-GFP sporulation assay sensitivity score [1, 4]: 0.06 (inactive)
- growth sensitivity score [2, 4]: -0.93 (inactive)
- growth sensitivity score [3, 4]: -0.39 (inactive)

Structure (SMILES): c1ccc(Cn2ccnc2)cc1 [1-Benzylimidazole]
- CDA2-GFP sporulation assay sensitivity score [1, 4]: 2.48 (inactive)
- growth sensitivity score [2, 4]: -1.25 (inactive)
- growth sensitivity score [3, 4]: -1.22 (inactive)

Structure (SMILES): CC(C)CC(N(C)C)C1(c2ccc(Cl)cc2)CCC1 (centres undefined) [Sibutramine hydrochloride]
- CDA2-GFP sporulation assay sensitivity score [1, 4]: 8.57 (inactive)
- growth sensitivity score [2, 4]: 6.62 (active)
- growth sensitivity score [3, 4]: 1.85 (inactive)

Structure (SMILES): CCN(C(C)=O)c1cccc(-c2ccnc3c(C#N)cnn23)c1 [Zaleplon]
- CDA2-GFP sporulation assay sensitivity score [1, 4]: 6.36 (inactive)
- growth sensitivity score [2, 4]: -0.13 (inactive)
- growth sensitivity score [3, 4]: -0.43 (inactive)

Structure (SMILES): CC[C@]1(O)CC[C@H]2[C@@H]3CCC4=CCCC[C@@H]4[C@H]3CC[C@@]21C [Ethylestrenol]
- CDA2-GFP sporulation assay sensitivity score [1, 4]: 8.75 (active)
- growth sensitivity score [2, 4]: 93.9 (active)
- growth sensitivity score [3, 4]: 2.86 (active)

Structure (SMILES): Oc1cc2c(cc1O)[C@H]1c3ccccc3CN[C@@H]1CC2
- CDA2-GFP sporulation assay sensitivity score [1, 4]: -1.42 (inactive)
- growth sensitivity score [2, 4]: 0.66 (inactive)
- growth sensitivity score [3, 4]: 0.31 (inactive)

Structure (SMILES): OC1CCCCC1N1CCC(c2ccccc2)CC1 (centres undefined) [Vesamicol hydrochloride]
- CDA2-GFP sporulation assay sensitivity score [1, 4]: 1.08 (inactive)
- growth sensitivity score [2, 4]: -0.57 (inactive)
- growth sensitivity score [3, 4]: -0.16 (inactive)

Structure (SMILES): CC[C@@H]1C=CC=CC[C@H](C)[C@@H](O)[C@@H](C)C(=O)[C@H](C)[C@@H](O)[C@H](C)C(=O)[C@H](C)[C@@H](O)[C@H](C)C=CC(=O)O[C@H]2[C@@H](C)[C@@H](CC1)O[C@@]1(CC[C@@H](C)[C@@H](C[C@H](C)O)O1)[C@@H]2C [Oligomycin c]
- CDA2-GFP sporulation assay sensitivity score [1, 4]: -1.43 (inactive)
- growth sensitivity score [2, 4]: 0.66 (inactive)
- growth sensitivity score [3, 4]: 1.53 (inactive)

Structure (SMILES): Oc1ccc2c3c1O[C@H]1c4[nH]c5ccccc5c4C[C@@]4(O)[C@@H](C2)N(CC2CC2)CC[C@]314 [Naltrindole]
- CDA2-GFP sporulation assay sensitivity score [1, 4]: 3.11 (inactive)
- growth sensitivity score [2, 4]: -3.12
- growth sensitivity score [3, 4]: -1.11 (inactive)

Structure (SMILES): CC(O)(CS(=O)(=O)c1ccc(F)cc1)C(=O)Nc1ccc(C#N)c(C(F)(F)F)c1 (centres undefined) [Bicalutamide]
- CDA2-GFP sporulation assay sensitivity score [1, 4]: 0.41 (inactive)
- growth sensitivity score [3, 4]: 0.66 (inactive)

Structure (SMILES): C[C@]12CC[C@H]3[C@@H](CCC4=CC(=O)CC[C@@]43C)[C@@H]1CC[C@@H]2O [Testosterone]
- CDA2-GFP sporulation assay sensitivity score [1, 4]: 21.1 (active)
- growth sensitivity score [2, 4]: 44.5 (active)
- growth sensitivity score [3, 4]: 4.61 (active)

Structure (SMILES): C[C@]12CCC(=O)C[C@@H]1CC[C@@H]1[C@@H]2CC[C@@]2(C)[C@H]1CC[C@]2(C)O [Mestanolone]
- CDA2-GFP sporulation assay sensitivity score [1, 5]: 0.79 (inactive)
- growth sensitivity score [2, 5]: 2.2 (active)
- growth sensitivity score [3, 5]: -0.15 (inactive)

Structure (SMILES): C[N+]1(CCC(C(N)=O)(c2ccccc2)c2ccccc2)CCCCC1 [Fenpiverinium bromide]
- CDA2-GFP sporulation assay sensitivity score [1, 5]: 0.3 (inactive)
- growth sensitivity score [2, 5]: -1.25 (inactive)
- growth sensitivity score [3, 5]: -1.06 (inactive)

Structure (SMILES): C[C@]12CCC(=O)C=C1CC[C@@H]1[C@@H]2CC[C@@]2(C)[C@H]1CC[C@]2(C)O [Methyltestosterone]
- CDA2-GFP sporulation assay sensitivity score [1, 4]: 3.87 (inactive)
- growth sensitivity score [2, 4]: 32.3 (active)
- growth sensitivity score [3, 4]: 3.83 (active)

Structure (SMILES): C[C@]12C/C(=C/O)C(=O)C[C@@H]1CC[C@@H]1[C@@H]2CC[C@@]2(C)[C@H]1CC[C@]2(C)O [Oxymetholone]
- CDA2-GFP sporulation assay sensitivity score [1, 5]: 1.28 (inactive)
- growth sensitivity score [3, 5]: 9.13 (active)

Structure (SMILES): COc1ccc2c(c1)[C@]13CCCC[C@@H]1[C@H](C2)N(C)CC3 [Dextromethorphan hydrobromide]
- CDA2-GFP sporulation assay sensitivity score [1, 6]: 14.1 (active)
- growth sensitivity score [2, 6]: -0.05 (inactive)
- growth sensitivity score [3, 6]: -0.39 (inactive)

Structure (SMILES): NC(=O)OCCCc1ccccc1 [Phenprobamate]
- CDA2-GFP sporulation assay sensitivity score [1, 5]: -0.41 (inactive)
- growth sensitivity score [2, 5]: -0.54 (inactive)
- growth sensitivity score [3, 5]: 0.48 (inactive)

Structure (SMILES): CN1C(=O)COc2c(C(=O)NC3CN4CCC3CC4)cc(Cl)cc21 (centres undefined) [Azasetron]
- growth sensitivity score [2, 4]: -0.58 (inactive)
- growth sensitivity score [3, 4]: -0.56 (inactive)

Structure (SMILES): CN1CCC(c2ccc(F)cc2)C(COc2ccc3c(c2)OCO3)C1 (centres undefined) [Methyl paroxetine]
- CDA2-GFP sporulation assay sensitivity score [1, 7]: 0.37 (inactive)
- growth sensitivity score [2, 7]: 35 (active)
- growth sensitivity score [3, 7]: 2.48 (active)

Structure (SMILES): FC(F)(F)c1cccc(N2CCNCC2)c1
- CDA2-GFP sporulation assay sensitivity score [1, 4]: 0.69 (inactive)
- growth sensitivity score [2, 4]: 2.22 (active)
- growth sensitivity score [3, 4]: 1.25 (inactive)

Structure (SMILES): Oc1ccc2c3c1O[C@H]1[C@@H](O)CC[C@@]4(O)[C@@H](C2)N(CC2CCC2)CC[C@]314 [Nalbuphine]
- CDA2-GFP sporulation assay sensitivity score [1, 4]: -0.4 (inactive)
- growth sensitivity score [2, 4]: -1.74 (inactive)
- growth sensitivity score [3, 4]: -0.96 (inactive)

Structure (SMILES): C=C1C[C@@H]2[C@H](CC[C@]3(C)C(=O)CC[C@@H]23)[C@@]2(C)C=CC(=O)C=C12 [Exemestane]
- CDA2-GFP sporulation assay sensitivity score [1, 4]: 7.73 (active)
- growth sensitivity score [2, 4]: 4.58 (active)
- growth sensitivity score [3, 4]: 0.77 (inactive)

Structure (SMILES): CCOC(=O)C1(c2ccccc2)CCN(CCC(C#N)(c2ccccc2)c2ccccc2)CC1 [Diphenoxylate]
- CDA2-GFP sporulation assay sensitivity score [1, 8]: 1.47 (inactive)
- growth sensitivity score [2, 8]: 5.75 (active)
- growth sensitivity score [3, 8]: -0.94 (inactive)

Structure (SMILES): COc1ccc2[nH]cc(C3=CCNCC3)c2c1
- growth sensitivity score [2, 5]: -2.3
- growth sensitivity score [3, 5]: -0.36 (inactive)

Structure (SMILES): C=C(C)CN1CC[C@]23c4c5ccc(O)c4O[C@H]2c2[nH]c4ccccc4c2C[C@@]3(O)C1C5
- CDA2-GFP sporulation assay sensitivity score [1, 5]: 4.94 (inactive)
- growth sensitivity score [2, 5]: 11.1 (active)
- growth sensitivity score [3, 5]: 0.61 (inactive)
